Structures are written as SMILES. Among all 400,000 compounds or so, about 2,100 (0.53%) were called active. Another 14% or so got no clear call; they are omitted. No rule for the calls is given here. What follows is part of a selection rich in actives, with near analogues and random picks from the rest.

The target of this experiment is Ataxin-2 (Homo sapiens) (UniProt Q99700). Put plainly: qHTS for Inhibitors of ATXN expression. The experiment is classed as functional.
Chain of Ataxin-2 (Homo sapiens) (Q99700 whole entry): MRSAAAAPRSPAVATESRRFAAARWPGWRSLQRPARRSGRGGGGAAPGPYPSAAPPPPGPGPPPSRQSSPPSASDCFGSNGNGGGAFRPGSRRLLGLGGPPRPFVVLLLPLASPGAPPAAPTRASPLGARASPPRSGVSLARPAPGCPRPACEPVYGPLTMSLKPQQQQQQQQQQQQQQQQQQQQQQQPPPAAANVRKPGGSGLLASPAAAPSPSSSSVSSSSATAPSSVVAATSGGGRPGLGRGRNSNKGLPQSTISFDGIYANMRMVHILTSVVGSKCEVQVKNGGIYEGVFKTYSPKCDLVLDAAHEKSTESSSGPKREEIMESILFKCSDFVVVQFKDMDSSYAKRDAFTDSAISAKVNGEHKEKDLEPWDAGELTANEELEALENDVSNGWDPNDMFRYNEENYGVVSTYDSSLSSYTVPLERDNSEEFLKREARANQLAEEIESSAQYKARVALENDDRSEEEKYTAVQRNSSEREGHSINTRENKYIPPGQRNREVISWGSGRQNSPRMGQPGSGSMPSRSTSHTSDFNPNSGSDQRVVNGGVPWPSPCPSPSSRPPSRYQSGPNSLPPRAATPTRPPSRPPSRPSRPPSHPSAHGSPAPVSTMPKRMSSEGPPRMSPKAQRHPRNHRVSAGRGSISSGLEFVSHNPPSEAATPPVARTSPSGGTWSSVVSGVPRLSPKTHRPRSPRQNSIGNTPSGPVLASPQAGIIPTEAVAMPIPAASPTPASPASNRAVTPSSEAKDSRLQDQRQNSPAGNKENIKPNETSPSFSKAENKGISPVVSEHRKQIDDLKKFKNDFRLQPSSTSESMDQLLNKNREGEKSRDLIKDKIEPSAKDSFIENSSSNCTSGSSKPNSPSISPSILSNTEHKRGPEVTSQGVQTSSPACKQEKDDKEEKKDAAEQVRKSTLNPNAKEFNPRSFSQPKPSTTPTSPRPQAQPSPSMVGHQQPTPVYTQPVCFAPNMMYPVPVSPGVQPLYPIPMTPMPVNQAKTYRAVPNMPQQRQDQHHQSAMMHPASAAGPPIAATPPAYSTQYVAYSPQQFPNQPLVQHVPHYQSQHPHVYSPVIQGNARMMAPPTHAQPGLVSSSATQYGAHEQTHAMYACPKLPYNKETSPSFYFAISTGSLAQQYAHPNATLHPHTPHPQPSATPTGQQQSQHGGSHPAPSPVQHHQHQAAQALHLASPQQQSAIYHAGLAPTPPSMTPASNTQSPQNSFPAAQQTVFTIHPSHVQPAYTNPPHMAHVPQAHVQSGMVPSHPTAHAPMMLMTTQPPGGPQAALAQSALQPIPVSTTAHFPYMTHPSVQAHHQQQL
As to `COCCNC(=O)/C(=C/c1ccccc1Cl)c1ccccc1`, the Potency result was “inactive”. `Nc1cc(O)nc(SCC(=O)N2CCN(S(=O)(=O)c3ccc4ccccc4c3)CC2)n1`: the Potency entry was “inactive”. Then `N#C/C(=C\c1ccc2c(c1)OCCO2)C(=O)Nc1nccs1`, with “inactive”; and `O=C(/C=C/c1cn(CC(O)CN2CCCCCC2)c2ccccc12)c1cccs1` (centres undefined), with “inactive”; and `N=C(NOC(=O)COc1ccc(Br)cc1Cl)c1ccncc1`, with “inactive”. Consider `O=C(Cc1ccccc1)Nc1nc(-c2ccc(F)c(F)c2)cs1`, for which the Potency result was “inactive”. The figure for `CCCCC[C@@H](C)N1C[C@@H](COCc2ccccc2)Oc2cc(N3CC[C@@H](O)C3)ccc2S1(=O)=O` is 25.1 µM (active). The entry for `O=C(CN1C(=O)c2cccc3cccc1c23)NC1CCCCC1` is “inactive”. For the molecule `O=C1c2cccc3c([N+](=O)[O-])ccc(c23)C(=O)N1CC1CCCO1` (centres undefined), the Potency entry is “inactive”. As for `O=C(CN1C(=O)COc2ccc(S(=O)(=O)NC3CCCC3)cc21)Nc1ccc(Cl)cc1`, the Potency was 44.7 µM (active). Then `COc1ccc2oc(=O)c(-c3cn4ccc(C)cc4n3)cc2c1`, with “inactive”; and `CNc1cncc(-c2ccc(S(C)(=O)=O)cc2)n1`, with “inactive”. The entry for `COc1ccc(C=Cc2ccc3ccccc3n2)c(OC)c1` is “inactive”; for `N#Cc1nc(/C=C/c2ccc(F)cc2)oc1N1CCCCCC1` it is “inactive”. Then `Oc1cc(CSc2ccc(Cl)cc2)nc(-c2ccccn2)n1`, with 1.41 µM (active); and `CC1CC(NC(=O)c2cc3c(=O)n4ccccc4nc3n2C)CC(C)(C)C1` (centres undefined), with “inactive”; and `Cc1ccc(Nc2nc(-c3ccncc3)cs2)cc1`, with “inactive”.

In the case of `COc1ccc(OC(C)C(=O)Nc2ccc(F)cc2F)cc1` (centres undefined), the Potency entry is “inactive”. Then `COc1ccc(-c2csc(/C(C#N)=C/Nc3cc4oc5ccccc5c4cc3OC)n2)cc1`, with “inactive”; and `CSc1ccccc1C(=O)NCc1nc(-c2cccc(NC(=O)c3ccoc3C)c2)oc1C`, with 25.1 µM (active). Then `CCOc1cc(/C=C/C(=O)Nc2ccc(C(=O)NCCN(CC)CC)cc2)ccc1OCC(C)C`, with 22.4 µM (active); and `Cc1ccc2nc3c(cc2c1)c(C)nn3-c1ccccc1`, with “inactive”; and `COc1ccc(COc2cc(-c3cccc(OC)c3)nc3ccc(N)cc23)cc1`, with “inactive”. Then `COc1ccc(-c2nc3c(-c4ccccc4)cnn3cc2C)cc1F`, with “inactive”. In the case of `COc1ccc(OC)c(NC(=O)CCN2CCN(C/C=C/c3ccccc3)CC2)c1`, the Potency entry was “inactive”.

With `CCOc1ccc(C(=O)C2=C(O)C(=O)N(c3ncccn3)C2c2ccc(C)cc2)cc1` (centres undefined), the Potency entry was “inactive”. Take `Cc1ccc(C)c(Oc2coc3cc(O)ccc3c2=O)c1`: the Potency result is “inactive”.

`COc1cc(/C=C2\SC(=S)N(NC(=O)c3ccc(O)cc3)C2=O)ccc1O`: the Potency was 12.6 µM (active). As to `O=C(COc1ccc(Br)cc1)NCCN1CCCC1`, the Potency entry is “inactive”.

`C#CCN(C[C@H]1[C@H](OC(=O)NC2CCCC2)[C@H](OC(=O)NC2CCCC2)C[C@@H](C(=O)OC)[C@H]1C(=O)OC)S(=O)(=O)c1ccc(C)cc1`: the Potency is 39.8 µM (active).

On to `C/C(=N\Nc1nc2ccccc2[nH]1)c1cc2ccccc2o1`, for which the Potency result was “inactive”. The entry for `CCOc1ccc2nc3ncccc3c(O)c2c1` is “inactive”; for `Cc1ccc(CN2C(=O)C(C)Oc3ccccc32)cc1` (centres undefined) it is “inactive”.

In the case of `O=S(=O)(O)c1cccc2cccc(Nc3ccccc3)c12`, the Potency entry is “inactive”. The entry for `COC(=O)c1c(NC(=O)c2ccc(N(C)S(=O)(=O)c3ccc(C)cc3)cc2)sc2c1CCCC2` is “inactive”. For `COc1ccc(CCNC2CCc3ccccc3C2)cc1` (centres undefined), the Potency entry is “inactive”. The figure for `CCc1ccc(OCC(=O)NC(N=C(S)Nc2ccc(Cl)cc2)C(Cl)(Cl)Cl)cc1` (centres undefined) is 39.8 µM (active); for `COc1ccccc1Oc1ccc(N/C=C/C(=O)c2ccco2)cc1` it is “inactive”. Then `Cc1cc2nc3c(=O)n(C4CCCCC4)c(=O)[nH]c3nc2cc1N`, with “inactive”; and `C=CCn1c(N)c(C(=O)NCC2CCCO2)c2nc3ccccc3nc21` (centres undefined), with “inactive”; and `Cc1cccc(CC(=O)N2CCC(N3CCC(C(=O)N4CCOCC4)CC3)CC2)c1`, with “inactive”. Then `O=C(N/N=C/c1sc(N2CCOCC2)nc1-c1ccccc1)c1cccc(S(=O)(=O)N2CCCC2)c1`, with “inactive”; and `O=c1oc2ccccc2n1CCn1c2ccccc2c2nc3ccccc3nc21`, with 44.7 µM (active); and `CCOc1ccc(NC(=O)C2CCCN(c3nn4c(=O)cc(C)nc4s3)C2)cc1` (centres undefined), with “inactive”.

Consider `Cc1ccc(C)c(OC(=O)c2cccnc2)c1`, for which the Potency result is “inactive”. Then `CCN(CC)C(=O)CSc1nc2ccccc2c(=O)n1CCC(=O)N1CCN(c2ccccc2)CC1`, with “inactive”; and `CC(Nc1nc(-c2ccc(F)cc2)cs1)c1nc2cc(C(F)(F)F)ccc2n1CCCO` (centres undefined), with 22.4 µM (active). As to `C[C@@H]1CN([C@@H](C)CO)C(=O)CCCn2nncc2CO[C@H]1CN(C)Cc1ccc(-c2ccccc2)cc1`, the Potency is 28.2 µM (active). Regarding `O=C(NCC1CCCCC1)C1(CC2CC(c3ccc(Cl)cc3)=NO2)CCNCC1` (centres undefined), the Potency was 39.8 µM (active).

Regarding `Cc1c(C=O)c(C=O)c(C)n1Cc1ccccc1`, the Potency is 35.5 µM (active). Then `CC1(C)CCCN(C(=O)c2ccc3c(c2NCCO)C(=O)c2ccccc2C3=O)C1`, with 20 µM (active); and `COc1cccc2oc3cc(C#CC4(O)CCCCC4)ccc3c(=O)c12`, with 22.4 µM (active); and `COc1ccc(C(C)=O)cc1CSc1nc2ccccc2c(=O)n1-c1ccccc1`, with 35.5 µM (active). For `Nc1nc(O)c(NC=O)c(Nc2ccc(Cl)cc2)n1`, the Potency result was “inactive”. The entry for `O=C(c1ccc(Cl)cc1)C1CCN(C(=O)c2ccccc2F)CC1` is “inactive”; for `CC(NC(=O)c1ccc2ccccc2n1)c1ccc(S(N)(=O)=O)cc1` (centres undefined) it is “inactive”. The entry for `COCC1CCCN(Cc2cn(-c3ccccc3F)nc2-c2cc(C)sc2C)C1` (centres undefined) is “inactive”. In the case of `Cc1ccc(S(=O)(=O)NCc2c(-c3ccccc3)noc2C)cc1`, the Potency result was “inactive”. For the molecule `Oc1cc(-c2nc3ccccc3s2)cc2c1OCCN(Cc1cccn1-c1ccccn1)C2`, the Potency is 31.6 µM (active). Consider `Cc1cc(NC(=O)CSc2nc(=O)cc(N)n2-c2ccc(C)c(C)c2)no1`, for which the Potency result was “inactive”. The entry for `COc1cc(/C=C(\C#N)C(=O)Nc2cc(C(F)(F)F)ccc2Cl)ccc1OCC(=O)Nc1cccc(C(F)(F)F)c1` is “inactive”; for `CCN(CC)CCCN(Cc1cc2cc3c(cc2nc1O)OCO3)C(S)=Nc1ccc(OC)cc1` it is “inactive”. `O=C(Nc1nc2c(s1)CN(Cc1ccccc1)CC2)C1CCCC1`: the Potency result is “inactive”. For the molecule `COc1ccc2oc3cc(NCCN(C)C)ccc3c(=O)c2c1`, the Potency result is “inactive”.

Values taken from ChEMBL document CHEMBL1201862, “PubChem BioAssay data set” (2004).
